In all, about 290,000 compounds went through this assay and about 3,000 (1%) were called active. Only a selection was taken, and actives are over-represented in it overall. A number with no mark means an inactive call. No stated cut-off is given here; in the data, active means inhibition mostly above about 36% (no sharp cut-off); inactive means mostly below about 34%.

This test in a line: NOD1 signaling inhibitors, primary screen, cell-based, luminescence, uHTS (AID 1578).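 Further: HEK-293T reporter cells stimulated with the NOD1 agonist gamma-tri-DAP.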 As to conditions: NOD1-driven NF-kB luciferase reporter cells, at 4 µM, active compounds read high.
Regarding `O=C(O)Cn1cc(C(=O)C2CC2)c2ccccc21`, the inhibition (in general, the drop in the measured response relative to a control, in per cent) is -13.5%. For `O=C1/C(=C/c2ccc(F)cc2)CCC1C1CCCC1` (centres undefined), the inhibition was -42.1%.

In the case of `CCc1nnc(NC(=O)CC23CC4CC(CC(Br)(C4)C2)C3)s1`, the inhibition is -2.7%. As for `Cc1cccc(NC(=O)Cn2c(O)c(N=NC(N)=S)c3ccccc32)c1`, the inhibition was -3.4%. As for `CCOC(=O)c1sc(NC(=O)c2cccc(S(=O)(=O)N3c4ccccc4CC3C)c2)cc1C` (centres undefined), the inhibition is 6.7%. With `CC1=NNC(=O)/C1=C\c1cn(-c2ccccc2)nc1-c1ccc(F)cc1`, the inhibition was -39.1%.

On to `CCOC(=O)c1cnc2ccc(OCC)cc2c1NCCN1CCOCC1`, for which the inhibition was -21.5%. The value for `COC(=O)c1cccc(NC(=O)/C=C/c2ccc3c(c2)OCO3)c1` was 69%; that for `CCOC(=O)CNC(=O)CSc1nnc(NC(=O)c2ccc(C)cc2)s1` was 44.8% (active); that for `Cc1cc(C)c(S(=O)(=O)NCc2cccnc2)cc1C` was 9.3%. As for `NC(=S)N/N=C/c1coc2ccc(Cl)cc2c1=O`, the inhibition was 9.6%.

For `O/N=C\c1ccc(-c2ccccc2)o1`, the inhibition is 3.8%. Under `CC1(C)CC(=O)C=C(NC2=CC3OC(c4ccccc4)OCC3OC2=O)C1` (centres undefined) stands 61.7% (active); under `CC(C)OC(=O)c1ccc(COC(=O)c2cccc(-c3nnc(-c4ccccc4)o3)c2)cc1`, -13%. Under `COc1ccccc1C(=O)NC(=S)Nc1ccc2[nH]c(=O)[nH]c2c1` stands -36.5%; under `O=C(O)c1ccc(NS(=O)(=O)c2cccc(S(=O)(=O)c3ccc(Cl)c(Cl)c3)c2)cc1`, -30.6%; under `COc1ccc(OC)c2c1C(=O)C(Cl)=C(Cl)C2=O`, 93.8% (active). For the molecule `Fc1ccc(CSc2nnc3ccccn23)c(Cl)c1`, the inhibition was -35.7%. Regarding `CC(C)c1ccc(C(=O)NCc2ccc(Cl)cc2)cc1`, the inhibition was -22.8%. For the molecule `COc1cc(NC(=S)NCCCN2CCOCC2)c(OC)cc1NC(=O)c1ccco1`, the inhibition is -24.2%. The value for `O=S(=O)(c1cc(F)ccc1F)N1CCN2CCCC2C1` (centres undefined) was 50.7%. Take `N/C(=N\OC(=O)c1ccc([N+](=O)[O-])cc1Cl)c1ccccn1`: the inhibition was 45.8%. For the molecule `COc1ccc(Cn2c(=O)[nH]c3cc(C(=O)N4CCN(c5ccccn5)CC4)ccc3c2=O)cc1`, the inhibition was -10.7%. The value for `Cc1cc(C)cc(N(C(=O)c2csnn2)C(C(=O)NC(C)(C)C)c2cccs2)c1` (centres undefined) was 10.5%; that for `CC(C)(C)C(=O)NC1=NN(c2c(Cl)cc(Cl)cc2Cl)C(=O)C1` was -19.7%. For the molecule `O=C(Nc1ccc(Cl)cc1)Nc1nnc(-c2ccncc2)s1`, the inhibition was 67.3%. As to `COC(=O)C1CCN(C(=O)/C(C)=C\c2ccccc2)CC1`, the inhibition is -32.2%.

`Nc1ccc2c3c(cccc13)C(=O)N(c1ccccc1)C2=O`: the inhibition was -19.1%.

For `O=C(NCc1ccccc1)C1=C[C@H](c2csc3ccccc23)C[C@H](OCc2ccc(CO)cc2)O1`, the inhibition was -5.8%.

In the case of `CC1(C)Cc2c(sc3[nH]c(=S)n(Cc4ccccc4)c(=O)c23)CO1`, the inhibition was -3.1%. As for `COc1ccc2nccnc2c1[N+](=O)[O-]`, the inhibition was -0.6%. For the molecule `CC(=O)Nc1c(C(=O)O)oc2ccc(Cl)cc12`, the inhibition was 2.5%. The value for `CCN(CC)CC1CCCCN1CC(=O)N1c2ccccc2C(=O)Nc2cccnc21` (centres undefined) was 5.4%.

For the molecule `COC(=O)C1=C(C)Nc2c(c(=O)n(C)c(=O)n2C)C1c1cccnc1` (centres undefined), the inhibition is -10.6%. As for `C/C(=N\Nc1ncc(Cl)cc1Cl)c1ccccn1`, the inhibition is 103% (active). On to `O=C(c1ccco1)N(Cc1ccccc1)c1cccc([N+](=O)[O-])c1`, for which the inhibition was 24%.

Regarding `Cc1ccn2c(NCc3ccc4c(c3)OCO4)c(-c3ccc(O)cc3)nc2c1`, the inhibition is 3.7%. Take `COCCCNC(=O)c1ccc2c(c1)OCO2`: the inhibition is -16.8%.

For the molecule `CS(=O)(=O)c1nc(-c2ccccc2)cc(C(F)(F)F)n1`, the inhibition was -5.3%. Regarding `COc1cc(-c2cc(-c3ccccc3)nc(SCC(=O)O)c2C#N)cc(OC)c1OC`, the inhibition is -3.4%.

`CCOc1ccc(C(=O)Nc2nnc(S(=O)(=O)Nc3ccccc3C)s2)cc1`: the inhibition is -17.1%. Under `COc1ccc(C(=O)Nc2cc(OC)c(Cl)cc2OC)cc1` stands -33.1%.

Take `CCOC(=O)COc1c(Br)cc(C2NC(=O)NC(C)=C2C(C)=O)cc1OC` (centres undefined): the inhibition was -12.4%. In the case of `O=C(NNC1=C(C(=O)C(F)(F)F)CCC1)c1cccc(Cl)c1`, the inhibition is 83% (active).

With `c1ccc(CCNc2ncnc3ccccc23)cc1`, the inhibition was 71.7% (active).

For the molecule `CCOC(=O)C1=C(c2ccccc2)ON(C)C1c1ccccc1` (centres undefined), the inhibition is -0.8%. The value for `O=C1/C(=C/c2ccc(O)cc2)COc2ccccc21` was -6.1%; that for `Cc1ccc(CNC(=O)CCS(=O)(=O)Cc2ccc(C)cc2)cc1` was 15.8%. Under `Nc1ccc(Oc2cc(N)cc(Oc3ccccc3)c2)cc1` stands -12.3%. The value for `Cc1nc2sc(C(=O)c3ccccc3)c(N)c2c(C)c1C` was 27.9%; that for `COC(=O)Nc1ccc2c(c1)N(C(=O)CCCl)c1ccccc1S2` was 3.3%. For the molecule `Cc1cccc(C)c1Nc1nnc(SCC(=O)Nc2cc(S(=O)(=O)N3CCCCC3)ccc2Cl)s1`, the inhibition is 44.5%. `COc1ccc(C(=O)/C=C/Sc2nc3ccccc3o2)cc1`: the inhibition was 38.4% (active). As to `CN1C(=O)C(c2nnc(Nc3cccc4ccccc34)s2)C2CC1(C)Oc1ccccc12` (centres undefined), the inhibition was 3.3%. As to `Cc1sc2ncn(CC(=O)NCC(=O)N(C)Cc3ccccc3)c(=O)c2c1C`, the inhibition was -12.2%.

In the case of `CCOc1ccc(-c2nc(CSCC(=O)N3CCN(C(=O)c4ccco4)CC3)c(C)o2)cc1`, the inhibition was -28.8%. `C=CCNC(=O)/C(C#N)=C/c1ccc(OS(=O)(=O)c2ccc(C)cc2)c(OC)c1`: the inhibition was 10%. Turning to `COc1ccc(-n2cc(CNC3CCOCC3)c(-c3cccc(F)c3)n2)cc1`, the inhibition was 21.8%. For the molecule `CC(=O)COc1cc2c(-c3cc4ccccc4o3)cc(=O)oc2cc1C`, the inhibition is 40.5%.

The values are drawn from PubChem BioAssay AID1578 (Sanford-Burnham Center for Chemical Genomics, 2009).
